# In the supplement of paper PMC6555819:
# Key:
# Experiment in all cases: PBM binding z-score (relative to random genomic background probes); higher = stronger binding; sequences stand for … in GC…GCGATTGACAGCGTAGAATGAAGG
# [1] = tested on: FXR:RXRa (NR concentration 270 nM, RXRa partner concentration 90 nM)
# How it was run: (§1)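 Random background probes are the reference for binding z-scores. These scores derive from regression-normalized fluorescence on custom Agilent 4×180K protein-binding microarrays incubated 1 h with ligand-free nuclear receptor dimers. Binding was detected with antibodies against each partner (one per run).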
# [2] = tested on: LXRa:RXRa (NR concentration 270 nM, RXRa partner concentration 90 nM)
# How it was run: as §1
# [3] = tested on: LXRa homodimer (NR concentration 270 nM)
# How it was run: as §1
# [4] = tested on: LXRb:RXRa (NR concentration 270 nM, RXRa partner concentration 90 nM)
# How it was run: as §1
# [5] = tested on: LXRb homodimer (NR concentration 270 nM)
# How it was run: as §1
# [6] = tested on: PPARa:RXRa (NR concentration 270 nM, RXRa partner concentration 90 nM)
# How it was run: as §1
# [7] = tested on: PPARg:RXRa (NR concentration 180 nM, RXRa partner concentration 90 nM)
# How it was run: as §1
# [8] = tested on: PPARg:RXRa 270nM:90nM, anti-RXR (NR concentration 270 nM, RXRa partner concentration 90 nM)
# How it was run: as §1
# [9] = tested on: PPARg:RXRa 30nM:10nM, anti-RXR (NR concentration 30 nM, RXRa partner concentration 10 nM)
# How it was run: as §1
# [10] = tested on: PPARg:RXRa 90nM:30nM, anti-RXR (NR concentration 90 nM, RXRa partner concentration 30 nM)
# How it was run: as §1
Sequence,PBM binding z-score [1],PBM binding z-score [2],PBM binding z-score [3],PBM binding z-score [4],PBM binding z-score [5],PBM binding z-score [6],PBM binding z-score [7],PBM binding z-score [8],PBM binding z-score [9],PBM binding z-score [10]
CCGAGTAGGGTATGGGGCATTCAGGCAACGGTGA,-0.164,-0.318,-0.305,0.261,-0.00353,1.14,2.09,3.6,1.5,3.18
CCAGACAGTTGAAAGGTAACTCAGTCTGGTACGC,0.192,0.408,-0.24,0.365,-0.0531,1.47,0.992,1.75,0.231,0.964
TCTGCTCGGTCAGTTGGTCAGCTAACGAGCTGCC,-0.211,-0.247,-0.549,-0.506,0.134,-0.00259,-1.22,0.38,0.881,0.52
GCGACTGGGGCATCAGCAGGTTATCATAACTTAA,-0.342,-0.258,-0.199,0.87,-0.615,1.38,0.968,0.916,-0.378,0.369
CGTCCAACGTCAAAGGTCAGTGAAGAGATGACGG,2.97,3.2,0.576,2.94,0.0829,4.04,3.28,4.92,2.64,4.72
ATATGTAGGTTATCGGCTCATTCAGTTTGCGCAT,0.488,0.867,0.283,0.755,1.03,2.6,4.14,3.87,1.47,3.4
TCTGGCAGGCCAGAGGGTCACTCAAGAGGTACGG,1.24,1.09,-0.32,1.08,-0.89,2.4,0.868,1.48,0.732,1.23
ACTAGCAGGCCAAGGGTCACTCAAGATTAGTCCG,2.48,2.76,0.0687,2.81,-0.402,4.43,7.75,7.53,7.41,8.63
CCCACTGGGCCAAAGGTCATTGATTCCAATGCTC,4.95,4.92,4.26,4.72,0.641,6.5,11.7,10.5,10.2,11
TCTTGTAGATCAAAGGTTAGGAAAGCCGAAGCCT,1.26,1.45,-0.217,1.24,-0.196,4.06,7.63,7.57,7.89,9.05
CGTGCTAGGTCATGGTCAGCTAATCTACAGTATG,3.55,2.46,0.0428,1.84,-0.338,3.36,2.98,2.8,0.471,2.11
TTTTGTAGATCAACAGGAGGTTAAGAAAGATCGA,0.519,1.38,0.44,1.16,0.116,1.7,0.596,1.25,1.03,1.29
CAGCCTAGGTCAGGGCCACTATAGGAGGAACGTT,1.85,1.24,-0.48,0.816,-0.559,2.18,1.36,1.27,-0.111,0.592
GCTATTAGTTCAAAGGGCAACCGAATGATTCTCG,2.78,2.89,0.929,2.17,0.2,3.79,4.51,5.96,5.32,6.42
GATACAGGGTCAGCTAAAGGCCAGAGTATGGAAA,4.35,2.74,-0.339,2.43,-0.758,4.67,4.07,3.58,0.882,2.24
GATACAGGGTCAAGGCCAGTGTACGCGTATTGAT,6.59,4.26,-0.145,3.52,-0.211,5.6,5.69,5.76,2.44,4.1
TCATATAGGTAATACATGTGAAAGTCGGCATCTA,0.838,1.1,0.394,0.937,0.272,1.43,1.42,2.35,3.69,3.13
ATCGAAAGGTCGAAGTGAGTATAGAGAAAGGGAA,3.94,3.53,0.221,2.69,0.919,4.23,2.38,3.01,1.33,2.56
AGTCAAAGTTCACTAGGTACCGTAAGATTCAGCT,4.67,5.23,3.18,3.05,0.945,4.23,5.85,6.01,2.8,5.22
TGAATGAGGTTATAGATCAGGGAACGTGGCGTCG,1.56,1.48,-0.163,0.762,0.262,2.84,2.57,3.62,2.18,3.73
CTCGAAAGGACGTGCTCAGGTGAGTATACCAAAC,0.0322,-0.223,-0.388,-0.196,-0.277,-0.124,0.136,-0.268,-0.294,-0.148
CAAACTAGGTCACCGGAAGGTCAAAGTCCGCATG,6.27,6.15,5.16,5.46,1.59,6.16,9.5,7.87,5.79,7.49
CGTCCAAGGTCAAGGTCAGTGTAAGAGACTCGAA,7.52,5.66,1.6,4.66,0.633,5.87,6.25,6.02,2.39,4.8
CGTACAAGGTCAGAGAGGTCAGTGAATGCCGAGT,6.42,5.64,3.38,4.41,0.711,5.09,4.76,4.98,1.97,3.42
